# Compounds without any hit were thinned out: in the full panel of roughly 79,000, 15% have a hit. Unmarked numbers belong to inactive results. Active and inactive are the calls of the source. No stated cut-off is given here; in the data, active means growth inhibition above about 70%; inactive means the rest.
# Assay: NCI Yeast Anticancer Drug Screen. Data for the rad18 strain (AID 177)
# Details: S. cerevisiae rad18 mutant growth inhibition; at 11.0 µM; hits give high values
# Procedure, shortened: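 Screen uses a yeast strain with a defined lesion in DNA damage repair; compound effect is read as loss of growth compared to untreated vehicle cultures.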
row,Compound,growth inhibition
1,CCOP(=O)(OCC)C(Cc1ccccc1)N=C(c1ccccc1)c1ccccc1 (centres undefined),29%
2,CCc1ncnc2cc(OCC3CO3)c(OC)cc12 (centres undefined),92% (active)
3,CCOC(=O)[C@H]1Nc2ccccc2C2c3ccccc3CC21 (some centres undefined),17%
4,O=CNc1ccc2c(c1)C(=O)c1ccccc1-2,7%
5,CCOc1ccc2c(c1)c(CC(=O)O)cn2C,26%
6,OC1CSCCCSCCSCCCSC1,-49%
7,N#Cc1c(N)[nH]c2ccc(Sc3ccccc3)cc12,87% (active)
8,Cc1ccc(-c2ccc(Nc3c4ccccc4nc4ccccc34)cc2)cn1,12%
9,c1ccc2c(c1)NC(NC1Nc3ccccc3N1)N2,29%
10,OC(COc1cccc2ccccc12)CN1CCOCC1 (centres undefined),55%
11,CCC/C(Cl)=N\OC(=O)Nc1ccc(Br)cc1,93% (active)
12,COc1ccc(/C=C2\SC(=S)N(/C=C/c3nc4ccccc4[nH]c3=O)C2=O)cc1OC,39%
13,O=C(NNc1ccnc2cc(Cl)ccc12)/C(=C\c1ccccc1Cl)NC(=O)c1ccccc1,34%
14,CSC1=NNC(SC)=NN1,60%
15,Cc1c(C2=C(Br)C(=O)N(C)C2=O)c(=O)n(C)c(=O)n1C,75% (active)
16,NCCNc1ccc(NCCN)c2c1C(=O)c1c(O)ccc(O)c1C2=O,8%
17,Cn1c(=O)c(-c2ccccc2)c(N=[N+]=[N-])c2ccccc21,11%
18,CCCCCCCCCCCCCCCCCCOCC(O)COP(=O)(O)OCC1OC(n2cc(F)c(=O)[nH]c2=O)CC1O (centres undefined),52%
19,CCS(=O)(=O)c1ccc(/C=C/C=N/NC(=S)NCC(C)C)cc1,-1%
20,CCC(=O)Oc1c(Cl)cc(Cl)c2ccccc12,1%

row,Compound,growth inhibition
1,COc1cc2c3c(cccc3c1)C(=O)N(CCN(C)C)C2=O,-23%
2,CN(C)c1ccc(C(C#N)=C(C#N)C#N)cc1,5%
3,O=C(CCCN1CCC2(CC1)CC(=O)N(N1CCCCCC1)C2=O)c1ccc(F)cc1,57%
4,O=C1C2C(C(=O)N1c1ccc(OCc3ccccc3)cc1)C1c3ccccc3C2C2CCCCN21 (centres undefined),8%
5,CCN(CC)CCC(=O)c1ccc(Oc2ccc(F)cc2)cc1,27%
6,O=Nc1c(NO)ccc2nn(-c3ccccc3)nc12,97% (active)
7,CC(=O)SCCC[Si](C)(C)CCCSC(C)=O,3%
8,O=C(O)C1CCCCC1c1c2ccc(=O)c(O)c-2oc2c(O)c(O)ccc12 (centres undefined),2%
9,Cc1ccc(NN(NC(=O)OC(C)C)C(=O)OC(C)C)cc1,1%
10,O=C1c2ccccc2C(=O)c2cc(CBr)ccc21,23%
11,Cc1c(C(Cc2ccccc2N(C)C(=O)/C=C\C(=O)O)c2c[nH]c3ccccc23)c2ccccc2n1C (centres undefined),-8%
12,CC(C)/C(Cl)=N\OC(=O)Nc1ccc(F)cc1,2%
13,O=C1OC(=O)C2CCCC3CCCC1C32 (centres undefined),94% (active)
14,CCOC(=O)C(NC(=O)c1ccccc1)(N1CCN(c2cc3c(cc2F)c(=O)c(C(=O)O)cn3C2CC2)CC1)C(F)(F)F (centres undefined),0%
15,COc1ccc(NC(=S)N/N=C(\c2ccccc2)c2ccccn2)cc1,-2%
16,C=CCC1=C(C)C(OC(=O)/C=C/c2ccccc2)CC1=O (centres undefined),-1%
17,NNc1c(F)c(F)cc(F)c1F,-17%
18,COP(=O)(OC)/C(=C\C1=CN(C(c2ccccc2)(c2ccccc2)c2ccccc2)CN1)NC=O,-13%
19,COC(=O)c1cc(-c2ccc(C)cc2)[nH]c(=O)c1C#N,-16%
